Measured values published in PubChem BioAssay (NCI).
Compounds without any hit were thinned out: in the full panel of roughly 83,000, 20% have a hit.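 The endpoint reported here, percent growth, reads 100 for growth as untreated, 0 for no net growth and -100 for all cells dead.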 Unmarked numbers belong to inactive results. Activity calls are given as the source filed them.

system: TK-10 renal; assay: NCI-60 one-dose screen, 48 h (100 = growth as untreated, 0 = no growth, -100 = all killed); settings: 10 µM unless noted
Method: Growth inhibition of the TK-10 human tumor cell line is measured as a screen for anti-cancer activity. Cells are grown in 96 well plates and exposed to the test compound for 48 hours. Compounds are tested at a single concentration, which is 10^-5 M for most compounds. The reported endpoint is percent growth (GI% or GIPRCNT), where numbers from 0 - 100% represent growth inhibition, and numbers from -100% - 0 represent cell death. For example, a value of 40 represents 60% growth inhibition. A value of 0 means no net growth occurred over the course of the experiment. A value of -40 indicates 40% of cells at the beginning of the experiment died by the end of the experiment. A value of -100 means all cells are dead at the end of the experiment.
NCI-60 Human Tumor Cell Lines Screen was performed using the standard one-dose NCI protocol, which is described in more detail at https://dtp.cancer.gov/discovery_development/nci-60/default.htm.
Compounds with GIPRCNT values below 10 were considered active. Activity score was based on GIPRCNT using the following formula: […]
Score is 0 for GIPRCNT values of 100 or above, 50 for GIPRCNT values of 0, and 100 for GIPRCNT values of -100.

Row | Structure (SMILES) | growth
1 | CCCCCCN(CCCCCC)CC(O)c1cccc2ccc(Cl)cc12 (stereo not given) | 79.2%
2 | COc1ccc(C(=O)/C=C/c2cc3c(c(OC)c2)OCC(=O)N3)cc1 | 116%
3 | O=C(CC1Sc2ccccc2NC1=O)NNc1ccc(F)cc1 (stereo not given) | 121%
4 | CCN(CC)CCOC(=O)Nc1ccccc1Cl | 86.1%
5 | Clc1ccc2c(NCCCN3CCN(c4nc(N5CCOCC5)nc5ccccc45)CC3)ccnc2c1 | -38% (active)
6 | NC(=S)c1csc(CCNC(=O)c2ccccc2)n1 | 107%
7 | O=C1c2ccccc2C(=O)c2cc(Cn3cc[n+](Cc4ccc5ccccc5c4)c3)ccc21 | 107%
8 | Nc1nc(N)c(-c2ccc(Cl)cc2)c(/C=C/c2ccc([N+](=O)[O-])cc2)n1 | 109%
9 | CC(C)(C)OC(=O)N1Cc2cc3ccccc3nc2C1CO (stereo not given) | 106%
10 | Cl.Fc1c[c-]c(-c2ccccn2)c(F)c1.[Pt].c1ccc([PH+](C[PH+](c2ccccc2)c2ccccc2)c2ccccc2)cc1 | -81.4% (active)
11 | Cc1ccc(S(=O)(=O)Nc2sccc2-c2nc(-c3ccccc3)no2)cc1 | 103%
12 | C[C@@H]1CC[C@@H]2[C@@H]1[C@H](OC(=O)c1ccc3ccccc3c1)[C@]1(C3CCCCC3)C[C@@H](OC(=O)CO)[C@@]2(C)O1 | 79.2%
13 | COc1cc2nc(Nc3ccc(F)cc3)nc(N)c2cc1OC | 95.2%
14 | Cc1ccc(O)c(C(=O)c2ccccc2Cl)c1 | 98.4%
15 | COC(=O)Nc1nc2ccc(C(=O)C3CC3)cc2[nH]1 | 35.5%
16 | COc1ccc(C(=O)/C=C/C23c4ccccc4C(c4ccccc42)C2C(=O)NC(=O)C23)cc1 (stereo not given) | 114%
17 | N#Cc1c(-c2ccccc2)nc(SCC2CO2)nc1N1CCOCC1 (stereo not given) | 68.6%
18 | CN(C)c1ccc(C#Cc2c(F)cccc2Cl)cc1 | 96.8%
19 | C[C@@H]1CC[C@@H]2[C@@H]1[C@H](OC(=O)/C=C/c1ccccc1)[C@]1(CCCOCCOCCOCCOC(=O)CCCC[C@@H]3SC[C@@H]4NC(=O)N[C@@H]43)C[C@@H](OC(=O)CO)[C@@]2(C)O1 | 99%
20 | CCOC(=O)c1nnn(-c2ccccc2)c1C1=CN(C)CCC1 | 96.6%

Row | Structure (SMILES) | growth
21 | NC(N)=N/N=C(/c1ccccc1)c1ccccc1F | 64.9%
22 | C=CC(=O)N[C@@H](Cc1ccc(-c2cc(Cl)cc(Cl)c2)cc1)[C@@H](O)[C@H](O)C(=O)O | 99.3%
23 | Cc1ccccc1NC(=O)CN(C)C | 86.8%
24 | O=C(CCl)N1c2cccc3cccc(c23)N(C(=O)CCl)C1c1cn(-c2ccccc2)nc1-c1cccc([N+](=O)[O-])c1 | 104%
25 | C=CCN1C(=O)[C@]2(SC1=S)[C@H](c1cccc(Cl)c1)CN(C)[C@]21C(=O)NC2C=CC(Cl)=C[C@H]21 (stereo not given in full) | 70.9%
26 | CC(C)CCC[C@@H](C)[C@H]1CCC2C3=CCn4c(=O)ccc(=O)n4C3CC[C@@]21C (stereo not given in full) | -83.1% (active)
27 | CC1=NN(c2cccc(Cl)c2)C(=O)/C1=C\c1cn(CC(O)CN2CCCCC2)c2ccccc12 (stereo not given) | 71.7%
28 | COc1cc2cc(Oc3ccc(NC(=O)Nc4cc(C(F)(F)F)cc(C(F)(F)F)c4)cc3)c(C)nc2cc1OCCN1CCCCC1 | -72.4% (active)
29 | COc1ccc(-c2cncnc2N)cc1OC | 111%
30 | O=C(NCCOCCOCCOCCNC(=O)c1cc2c(o1)C(=O)c1ccccc1C2=O)NC12CC3CC(CC(C3)C1)C2 | -3.88% (active)
31 | CNC(=O)NCC1OC(n2cnc3c(NC(=O)Nc4ccccc4)ncnc32)C2OC(C)(C)OC12 (stereo not given) | 134%
32 | COc1ccc(/C(C)=C(\c2ccc(Cl)cc2)c2ccc(OCCN3CCCC3)cc2)cc1F | 62%
33 | CC(=O)NCC(=O)Nc1ccc(-c2nnc3ccccn23)nc1.CC(=O)NCC(=O)Nc1ccc(-c2nnc3ccccn23)nc1.[Pt+2] | 103%
34 | CCOc1ccc(-c2nc3ccc(-c4nc5ccc(N6CCN(C)CC6)cc5[nH]4)cc3[nH]2)cc1OCC | 91%
35 | C=C(C)C1CCC(=C)C2CCC3(C)OC12/C=C(/COC(C)=O)CCC3O (stereo not given) | 121%
36 | CN(C)CCOC(=O)Nc1ccc(Cl)cc1 | 95.1%
37 | CCCCCOC(=O)c1ccc(NC(=O)CNCC(C)C)cc1 | 98.5%
38 | NC(=S)N/N=C/C(=O)O | 111%
39 | COc1cc(/C=C2\C=C(c3ccccc3)N(CCc3ccccc3)C2=O)cc(OC)c1OC | 81.9%
40 | CC1(C)C(=O)/C(=C\c2cccnc2)C[C@]2(C)[C@H]3CC=C4[C@@H]5C[C@@](C)(C(=O)O)CC[C@]5(C)CC[C@@]4(C)[C@]3(C)CC[C@@H]12 | 101%
